The values below come from PubChem BioAssay (NCI).

The panel holds about 83,000 compounds, 20% with a hit somewhere; the sample as a whole holds those more often.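 Step 1: grow cells in 96-well plates. Step 2: add test compound at a single concentration. Step 3: incubate 48 h. Step 4: record percent growth.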 A number with no mark means an inactive call. Calls of active or inactive are those of the source. Rule for the calls: active = growth percent below 10; inactive = the rest.

Among the test systems are SR leukemia; RPMI-8226 leukemia; OVCAR-8 ovarian; OVCAR-5 ovarian; OVCAR-4 ovarian; SK-OV-3 ovarian; IGROV1 ovarian; OVCAR-3 ovarian; HS 578T breast; NCI/ADR-RES ovarian.
Assay in all cases: NCI-60 one-dose screen, 48 h (100 = growth as untreated, 0 = no growth, -100 = all killed)
Holding throughout (conditions): 10 µM unless noted

Take `O=C(c1nc2ccccc2[nH]1)C1C(c2ccc(Br)cc2)C2CC3CCCC[C@H]3N2[C@@]12C(=O)Nc1cc(Cl)ccc12` (stereo not given in full): the growth is 31.3% with SR leukemia; 17% in the experiment on RPMI-8226 leukemia; 58.5% in the experiment on OVCAR-8 ovarian; 46.8% in the experiment on OVCAR-5 ovarian; 34.7% in the experiment on OVCAR-4 ovarian; 67.6% in the experiment with SK-OV-3 ovarian. Besides, the growth was 28.8% in the experiment on IGROV1 ovarian, 34.3% in the experiment on OVCAR-3 ovarian, 66.8% in the experiment with HS 578T breast and 46.7% in the experiment with NCI/ADR-RES ovarian.

Turning to `COc1cc(-c2csc(NC(=O)c3cc(F)cc(C(F)(F)F)c3)n2)cc(OC)c1OC`, the growth was 16.1% in the experiment with SR leukemia; -4.32% (active) with RPMI-8226 leukemia; 37.7% in the experiment on OVCAR-8 ovarian; 82.7% with OVCAR-5 ovarian; 58.7% in the experiment on OVCAR-4 ovarian; 54.3% in the experiment with SK-OV-3 ovarian. Further, the growth with IGROV1 ovarian was 43.8%; in the experiment on OVCAR-3 ovarian, 12.2%; in the experiment on HS 578T breast, 20%; in the experiment with NCI/ADR-RES ovarian, 49.8%.

On to `O=C(CNCCN1CCOCC1)N1c2cccc3cccc(c23)N(C(=O)CNCCN2CCOCC2)C1c1cn(-c2ccccc2)nc1-c1cccc([N+](=O)[O-])c1`, for which the growth in the experiment on SR leukemia was -19.4% (active); in the experiment with RPMI-8226 leukemia it was 44.8%; with OVCAR-8 ovarian, 88.3%; in the experiment with OVCAR-5 ovarian it was 107%; in the experiment on OVCAR-4 ovarian it was 90.7%; in the experiment with SK-OV-3 ovarian it was 109%. The growth is 74.3% in the experiment on IGROV1 ovarian, 93.6% in the experiment on OVCAR-3 ovarian, 69.1% in the experiment with HS 578T breast and 87.7% with NCI/ADR-RES ovarian.

Consider `Cc1nn(-c2ccccc2)c(Oc2c(Cl)cccc2Cl)c1/C=N/N=c1\sc2ccccc2n1C`, for which the growth was 16.6% with SR leukemia; 36.6% with RPMI-8226 leukemia; 45.8% with OVCAR-8 ovarian; 58.5% in the experiment on OVCAR-5 ovarian; 81.8% with OVCAR-4 ovarian; 70.6% with SK-OV-3 ovarian. Also, the growth is 53.6% with IGROV1 ovarian, 49.9% in the experiment on OVCAR-3 ovarian, 73.2% in the experiment with HS 578T breast and 56.1% in the experiment on NCI/ADR-RES ovarian.

With `CCCCCN1C=C/C(=C\C(=O)N2CCCc3ccccc32)c2ccccc21`, the growth with SR leukemia is 61.6%; in the experiment on RPMI-8226 leukemia, 43.9%; with OVCAR-8 ovarian it was 89.3%; in the experiment on OVCAR-5 ovarian, 99.8%; in the experiment on OVCAR-4 ovarian it was 75.2%; in the experiment on SK-OV-3 ovarian, 95%. Besides, the growth with IGROV1 ovarian was 77.9%; in the experiment with OVCAR-3 ovarian, 84.5%; in the experiment on HS 578T breast, 94.8%; in the experiment on NCI/ADR-RES ovarian, 107%.

For the compound `O=C(/C=C(/C=C/c1coc2ccccc12)OB(F)F)/C=C/c1coc2ccccc12`, the growth with SR leukemia is 48.8%; in the experiment with RPMI-8226 leukemia, 84.9%; with OVCAR-8 ovarian it was 87.7%; with OVCAR-5 ovarian, 113%; in the experiment with OVCAR-4 ovarian, 107%; in the experiment on SK-OV-3 ovarian, 122%. Also, the growth in the experiment on IGROV1 ovarian was 97.5%; in the experiment with OVCAR-3 ovarian it was 58.2%; in the experiment on HS 578T breast, 91.4%; with NCI/ADR-RES ovarian it was 102%.

As for `C/C(=N\Nc1cc(C)nc2ccc(Br)cc12)c1ccc([N+](=O)[O-])cc1`, the growth was 1.78% (active) in the experiment on SR leukemia; 27.5% in the experiment on RPMI-8226 leukemia; 50.8% with OVCAR-8 ovarian; 111% in the experiment with OVCAR-5 ovarian; 47% in the experiment with OVCAR-4 ovarian; 84.1% with SK-OV-3 ovarian. Further, the growth with IGROV1 ovarian is 53.4%; in the experiment with OVCAR-3 ovarian, 26.8%; in the experiment on HS 578T breast, 96.8%; in the experiment on NCI/ADR-RES ovarian, 81.1%.

In the case of `COc1ccc2c(c1)oc1c(C)c3c(c(C)c12)C(=O)N(N)C3=O`, the growth is 26.2% in the experiment with SR leukemia; 59.5% in the experiment with RPMI-8226 leukemia; 26.9% in the experiment with OVCAR-8 ovarian; 40.4% in the experiment on OVCAR-5 ovarian; -20.8% (active) in the experiment with OVCAR-4 ovarian; 61.2% in the experiment on SK-OV-3 ovarian. The growth was 26.8% in the experiment with IGROV1 ovarian, 24.9% in the experiment with OVCAR-3 ovarian, 19.1% with HS 578T breast and 28.6% in the experiment on NCI/ADR-RES ovarian.

With `COc1cc(CC(=O)c2ccc(O)c(OC)c2)ccc1O`, the growth was 90.1% in the experiment on SR leukemia; 97.9% in the experiment with RPMI-8226 leukemia; 97.9% with OVCAR-8 ovarian; 97.9% with OVCAR-5 ovarian; 103% in the experiment on OVCAR-4 ovarian; 99.7% with SK-OV-3 ovarian. Besides, the growth in the experiment on IGROV1 ovarian was 111%; in the experiment on OVCAR-3 ovarian, 105%; with HS 578T breast, 98.5%; in the experiment with NCI/ADR-RES ovarian, 100%.

As for `COc1ccc(-c2nc([C@@H](C)Sc3nc(N)cc(N)n3)c(C)s2)cc1OCCN1CCOCC1`, the growth was 97.5% with SR leukemia; 70.3% with RPMI-8226 leukemia; 95.8% in the experiment on OVCAR-8 ovarian; 121% in the experiment with OVCAR-5 ovarian; 106% in the experiment on OVCAR-4 ovarian; 131% in the experiment with SK-OV-3 ovarian. For the same compound, the growth with IGROV1 ovarian was 123%; with OVCAR-3 ovarian, 102%; with HS 578T breast, 94.2%; with NCI/ADR-RES ovarian, 101%.

In the case of `CCN(CC)CC[n+]1cc2cc(OC)c(OC)cc2c2ccc3cc4c(cc3c21)OCO4`, the growth was -11.3% (active) in the experiment on SR leukemia; -32.7% (active) in the experiment with RPMI-8226 leukemia; -82.8% (active) in the experiment on OVCAR-8 ovarian; 6.85% (active) with OVCAR-5 ovarian; 1.21% (active) with OVCAR-4 ovarian; -10.7% (active) in the experiment with SK-OV-3 ovarian. Also, the growth was -44.1% (active) in the experiment on IGROV1 ovarian, 13.4% in the experiment on OVCAR-3 ovarian, -4.12% (active) in the experiment with HS 578T breast and 70.5% in the experiment with NCI/ADR-RES ovarian.

Turning to `COc1cccc(-c2nc3occn3c2-c2ccnc(NCCCNS(=O)(=O)c3ccc(C(F)(F)F)cc3)n2)c1`, the growth in the experiment with SR leukemia is 97.2%; in the experiment on RPMI-8226 leukemia, 79.3%; in the experiment with OVCAR-8 ovarian, 87%; with OVCAR-5 ovarian, 128%; with OVCAR-4 ovarian, 76.4%; in the experiment on SK-OV-3 ovarian it was 81.9%. For the same compound, the growth with IGROV1 ovarian was 90.5%; in the experiment with OVCAR-3 ovarian, 100%; in the experiment on HS 578T breast it was 98.2%; in the experiment with NCI/ADR-RES ovarian it was 89.2%.

Regarding `CCOC(=O)C1=C(C)NC(SCc2cc(=O)oc3ccc(F)cc23)=N[C@@H]1c1cccc2ccccc12`, the growth in the experiment on SR leukemia is 83.5%; in the experiment on RPMI-8226 leukemia it was 90.5%; in the experiment with OVCAR-8 ovarian it was 89.5%; in the experiment on OVCAR-5 ovarian, 119%; with OVCAR-4 ovarian, 102%; with SK-OV-3 ovarian, 92.5%. Moreover, the growth was 99.4% in the experiment with IGROV1 ovarian, 92.4% with OVCAR-3 ovarian, 106% with HS 578T breast and 98.7% with NCI/ADR-RES ovarian.

For the compound `C#CCNC(=O)c1cccc2c1cc(C)n2-c1nc2c(c(NCc3ccccc3)n1)CCCC2`, the growth with SR leukemia is 6.53% (active); in the experiment on RPMI-8226 leukemia, 0.445% (active); with OVCAR-8 ovarian, 12.8%; with OVCAR-5 ovarian, 8.62% (active); with OVCAR-4 ovarian, -11.8% (active); in the experiment on SK-OV-3 ovarian, 2.45% (active). Also, the growth with IGROV1 ovarian was -21.7% (active); in the experiment with OVCAR-3 ovarian, -61.2% (active); with HS 578T breast, 8.06% (active); in the experiment with NCI/ADR-RES ovarian, 1.28% (active).

For the compound `CC(C)(C)c1cc(/C=N/NC(=O)c2ccccc2NC(=O)c2cccs2)c(O)c(C(C)(C)C)c1`, the growth with SR leukemia is -27.2% (active); in the experiment on RPMI-8226 leukemia, 32.5%; with OVCAR-8 ovarian, 10.1%; with OVCAR-5 ovarian it was 67.7%; in the experiment with OVCAR-4 ovarian, -34.6% (active); in the experiment with SK-OV-3 ovarian it was 31.8%. For the same compound, the growth was 36.3% in the experiment on IGROV1 ovarian, 6.92% (active) with OVCAR-3 ovarian, 71.5% in the experiment on HS 578T breast and 18.8% in the experiment with NCI/ADR-RES ovarian.

For the compound `O=C(CCN1CCCC1)Nc1ccc2c(Nc3ccc(F)cc3)c3ccccc3nc2c1`, the growth in the experiment with SR leukemia was -20.9% (active); with RPMI-8226 leukemia, -37.1% (active); in the experiment on OVCAR-8 ovarian, 4.18% (active); with OVCAR-5 ovarian it was 12.9%; in the experiment with OVCAR-4 ovarian it was -16.1% (active); in the experiment on SK-OV-3 ovarian, 38.4%. For the same compound, the growth in the experiment on IGROV1 ovarian was 0.357% (active); with OVCAR-3 ovarian, -31.5% (active); in the experiment on HS 578T breast, 25.2%; in the experiment with NCI/ADR-RES ovarian, 33.8%.

As for `COc1ccc(C(=O)c2cc(OC)c(OC)c(OC)c2)cc1O`, the growth in the experiment on SR leukemia is 7.02% (active); in the experiment with RPMI-8226 leukemia, 12.7%; in the experiment on OVCAR-8 ovarian, 14.1%; in the experiment with OVCAR-5 ovarian, 31.8%; in the experiment on OVCAR-4 ovarian it was 30.6%; in the experiment with SK-OV-3 ovarian, 37.2%. For the same compound, the growth in the experiment on IGROV1 ovarian is 16.2%; with OVCAR-3 ovarian, -6.73% (active); in the experiment on HS 578T breast it was 28.8%; in the experiment with NCI/ADR-RES ovarian, -32.3% (active).

For the compound `COc1cccc(/C=N/NC(=O)c2cnn3c2NC(c2ccccc2)C3)c1Oc1ccccc1` (stereo not given), the growth in the experiment on SR leukemia was 43.1%; in the experiment on RPMI-8226 leukemia, 100%; in the experiment on OVCAR-8 ovarian, 89%; in the experiment with OVCAR-5 ovarian it was 97.4%; with OVCAR-4 ovarian it was 98.9%; in the experiment on SK-OV-3 ovarian it was 90.8%. Further, the growth in the experiment with IGROV1 ovarian is 78.4%; in the experiment with OVCAR-3 ovarian it was 42%; in the experiment with HS 578T breast it was 93.4%; with NCI/ADR-RES ovarian it was 87.9%.

As to `Cc1ccc(S(=O)(=O)Nn2c3c(cc(-c4nc5ccccc5s4)c2=O)CCCCCC3)cc1`, the growth is 97.8% in the experiment with SR leukemia; 97.8% in the experiment on RPMI-8226 leukemia; 92.3% in the experiment with OVCAR-8 ovarian; 105% in the experiment with OVCAR-5 ovarian; 98.5% in the experiment on OVCAR-4 ovarian; 104% with SK-OV-3 ovarian. Further, the growth in the experiment on IGROV1 ovarian was 95.3%; with OVCAR-3 ovarian it was 102%; in the experiment with HS 578T breast it was 91.7%; in the experiment on NCI/ADR-RES ovarian, 95.8%.

Regarding `COc1cc2nc(-c3ccc(Cl)cc3)cc(OCCCN3CCC(O)CC3)c2cc1OC`, the growth was 15.9% in the experiment on SR leukemia; 23.2% in the experiment on RPMI-8226 leukemia; 42.9% in the experiment with OVCAR-8 ovarian; 45.8% with OVCAR-5 ovarian; 68.7% with OVCAR-4 ovarian; 74.3% with SK-OV-3 ovarian. For the same compound, the growth is 33.2% in the experiment with IGROV1 ovarian, 71.7% in the experiment on OVCAR-3 ovarian, 66.9% in the experiment with HS 578T breast and 44.6% in the experiment on NCI/ADR-RES ovarian.
